Results filed as inconclusive are left out. Activity calls are given as the source filed them. Calls come from the whole dose curve; as a rule, active = well fitted curve in the direction sought with a large enough effect; inconclusive = small, poorly fitted or top-dose-only effect, or another doubt; inactive = no such curve, though single readings can be large; an effect the other way counts as inactive or inconclusive.
Experiments:
[1] = qHTS of pediatric cancer cell lines to identify multiple opportunities for drug repurposing: Primary screen for NB1643 cells (AID 1347099); note: nearly all actives have a fitted effect of over 50% in size; note: potency is the fitted concentration of half-maximal effect
Procedure, shortened: (§1)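 Cells seeded at 500-1,000 cells/well in growth media, rested 5 hours at 37 degrees C, 5% CO2, then dosed; MIPE compounds at 11-point (from 0.78 nM) and NPC at 8-point (from 0.59 nM) final concentrations. Viability by CellTiter-Glo luminescence after 48 hours.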

[2] = qHTS of pediatric cancer cell lines to identify multiple opportunities for drug repurposing: Primary screen for BT-12 cells (AID 1347101); note: nearly all actives have a fitted effect of over 25% in size; note: potency is the fitted concentration of half-maximal effect
Procedure, shortened: (§2)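 Cells (500-1,000/well) rested 5 h, then received compounds for 48 h; metabolically active cells were measured by CellTiter-Glo luminescence. Final concentrations spanned up to 46 µM (MIPE, 11-point) or 0.59 nM-46 µM (NPC, 8-point) in primary screens, 11-point in follow-ups.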

[3] = qHTS of pediatric cancer cell lines to identify multiple opportunities for drug repurposing: Primary screen for OHS-50 cells (AID 1347103); note: nearly all actives have a fitted effect of over 40% in size; note: potency is the fitted concentration of half-maximal effect
Procedure, shortened: as §2

[4] = qHTS of pediatric cancer cell lines to identify multiple opportunities for drug repurposing: Primary screen for RD cells (AID 1347104); note: nearly all actives have a fitted effect of over 55% in size; note: potency is the fitted concentration of half-maximal effect
Procedure, shortened: as §1

[5] = qHTS of pediatric cancer cell lines to identify multiple opportunities for drug repurposing: Primary screen for MG 63 (6-TG R) cells (AID 1347105); note: nearly all actives have a fitted effect of over 50% in size; note: potency is the fitted concentration of half-maximal effect
Procedure, shortened: as §1

[6] = qHTS of pediatric cancer cell lines to identify multiple opportunities for drug repurposing: Primary screen for control Hh wild type fibroblast cells (AID 1347106);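 note: series mostly up to about 46 µM; a drop in luminescence marks cytotoxicity and a rise apparent proliferation; nearly all actives have a fitted effect of over 55% in size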
Procedure, shortened: (§3)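 Cells (500-1,000/well) in growth media were settled 5 h at 37 degrees C, then given compounds for 48 h. Viability was read as CellTiter-Glo luminescence. Primary runs used MIPE at 11 points (0.78 nM-46 µM) and NPC at 8 points (0.59 nM-46 µM); follow-ups used 11 points.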

[7] = qHTS of pediatric cancer cell lines to identify multiple opportunities for drug repurposing: Primary screen for Rh30 cells (AID 1347107); note: nearly all actives have a fitted effect of over 75% in size; note: potency is the fitted concentration of half-maximal effect
Procedure, shortened: as §3

[8] = qHTS of pediatric cancer cell lines to identify multiple opportunities for drug repurposing: Primary screen for Rh41 cells (AID 1347108); note: nearly all actives have a fitted effect of over 70% in size; note: potency is the fitted concentration of half-maximal effect
Procedure, shortened: as §1

[9] = qHTS of pediatric cancer cell lines to identify multiple opportunities for drug repurposing: Primary screen for LAN-5 cells (AID 1347100); note: potency is the fitted concentration of half-maximal effect
Procedure, shortened: as §3

[10] = qHTS of pediatric cancer cell lines to identify multiple opportunities for drug repurposing: Primary screen for Rh18 cells (AID 1347102); note: nearly all actives have a fitted effect of over 65% in size; note: potency is the fitted concentration of half-maximal effect
Procedure, shortened: as §3

Measured: Potency

O=C(O)Cc1cccc(OCCCN(Cc2cccc(C(F)(F)F)c2Cl)CC(c2ccccc2)c2ccccc2)c1
inactive: [1] | [6]
active: [2] 24.3 µM | [3] 27.3 µM | [4] 33.2 µM | [5] 23.5 µM | [7] 23.5 µM | [8] 23.5 µM

CC(=O)Nc1cccc(-n2c(=O)n(C3CC3)c(=O)c3c(Nc4ccc(I)cc4F)n(C)c(=O)c(C)c32)c1
inactive: [5] | [6] | [8]
active: [1] 18.7 µM | [9] 18.7 µM | [4] 0.0372 µM

COc1nccc(-c2c(-c3ccc(F)cc3)ncn2C2CCNCC2)n1
inactive: [1] | [9] | [10] | [5] | [6] | [8]

Cc1cc(CS(=O)(=O)c2ccccc2)cc(OCc2ccc(CN3CCC[C@H]3CO)cc2)c1
active: [1] 14.8 µM | [4] 5.9 µM | [8] 11.8 µM
inactive: [9] | [6]

COC(=O)[C@H](c1ccccc1Cl)N1CCc2sccc2C1
active: [1] 20.9 µM
not listed: [2] | [3] | [4]
inactive: all other assays above

COc1cccc(OC)c1-c1cc(C(=O)NC2(C(=O)O)C3CC4CC(C3)CC2C4)nn1-c1ccnc2cc(Cl)ccc12 (stereo not given)
not listed: [1]
inactive: all other assays above

CCCCC(C)(C)[C@H](O)C=C[C@H]1[C@H](O)CC(=O)[C@H]1CC=CCCCC(=O)O
inactive: [1] | [3] | [5] | [6]

CCN1CCN(c2ccc(Nc3cc(N(C)C(=O)Nc4c(Cl)c(OC)cc(OC)c4Cl)ncn3)cc2)CC1
inactive: [1] | [2] | [5] | [6] | [8]

CC(C)c1onc(-c2c(Cl)cccc2Cl)c1COc1ccc(C=Cc2cccc(C(=O)O)c2)c(Cl)c1
active: [3] 30.6 µM
inactive: [1] | [6]

O=[N+]([O-])c1ccc(Nc2ccccc2-c2ccccc2)c2nonc12
active: [1] 23.5 µM
inactive: [10] | [6]

CCOC(=O)N1c2ccc(C(F)(F)F)cc2[C@@H](N(Cc2cc(C(F)(F)F)cc(C(F)(F)F)c2)C(=O)OC)C[C@H]1CC
active: [3] 15.3 µM
inactive: [1] | [4] | [5] | [6]

C=C1[C@H](n2cnc3c(=O)[nH]c(N)nc32)C[C@H](O)[C@H]1CO
inactive: [1] | [10] | [6] | [7] | [8]
active: [3] 8.63 µM

NS(=O)(=O)c1cc(Cl)c(Cl)c(S(N)(=O)=O)c1
not listed: [1]
inactive: all other assays above

O=C1CN2Cc3c(ccc(Cl)c3Cl)N=C2N1
active: [3] 21.7 µM
inactive: [1] | [6]

CCN1C[C@H](C)n2c(c(O)c3c(=O)n(Cc4ccc(F)c(Cl)c4)nc(C(=O)NC)c32)C1=O
not listed: [1]
inactive: all other assays above

C[C@@H](O[C@H]1OCCN(Cc2n[nH]c(=O)[nH]2)[C@@H]1c1ccc(F)cc1)c1cc(C(F)(F)F)cc(C(F)(F)F)c1
active: [1] 23.5 µM | [3] 30.6 µM | [5] 23.5 µM
inactive: [6]

CN1CC(=O)NC1=NC(=O)Nc1cccc(Cl)c1
inactive: [10] | [4] | [5] | [6]
active: [1] 4.69 µM

O=C(NC[C@H](O)CO)c1ccncc1Nc1ccc(I)cc1F
active: [10] 10.5 µM
inactive: [1] | [3] | [5] | [6] | [7]

COc1cc2c(cc1Cc1cccc(Cl)c1F)c(=O)c(C(=O)O)cn2[C@H](CO)C(C)C
inactive: [6]
active: [1] 23.5 µM | [3] 27.3 µM

CC1(C)C(N(O)C(=O)Nc2ccc(Cl)cc2)N(c2ccc(Cl)cc2)C(=O)N1CC(=O)NN=CC=Cc1ccc([N+](=O)[O-])o1 (stereo not given)
active: [1] 20.9 µM | [10] 20.9 µM | [4] 29.6 µM | [8] 14.8 µM

CC[C@H](C)C(=O)O[C@H]1C[C@H](O)C=C2C=C[C@H](C)[C@H](CC[C@@H](O)C[C@@H](O)CC(=O)O)[C@H]21
not listed: [1]
inactive: all other assays above

NC[C@H]1O[C@H](O[C@@H]2[C@@H](O)[C@@H](O[C@H]3O[C@H](CO)[C@@H](O)[C@H](N)[C@@H]3O)[C@H](N)C[C@@H]2N)[C@H](O)[C@@H](O)[C@H]1O
not listed: [1]
inactive: all other assays above

O=C(Nc1cccc2c(=O)cc(-c3nn[nH]n3)oc12)c1ccc(OCCCCc2ccccc2)cc1
active: [3] 24.3 µM | [4] 37.2 µM
inactive: [1] | [5] | [6] | [7] | [8]

Reference: PubChem BioAssay (NCATS)
